Assay results reported in PubChem BioAssay (NCI).
About 83,000 compounds went through this panel and 20% of them were active in at least one assay; those are over-represented in the sample as a whole.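 Cells were grown in 96-well plates and exposed to the test compound at a single concentration for 48 hours; results are reported as percent growth, with values below 10 considered active.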 Unmarked numbers belong to inactive results. Active and inactive are the calls of the source.

Each compound was assayed on MALME-3M melanoma (assay: NCI-60 one-dose screen, 48 h (100 = growth as untreated, 0 = no growth, -100 = all killed)). Conditions: 10 µM unless noted.

Q: How did the growth turn out when `Cc1ccc2c(n1)C(=O)C(Cl)=C(Nc1cccc(C(C)C)c1)C2=O` was run?
A: Its growth is 83.8%.

Q: `Cn1cc(-c2cc(N)n3nc(-c4cn(C)c5ccc(F)cc45)cc3n2)c2cc(F)ccc21` was tested. Which growth did it give?
A: The growth was 90.8%.

Q: `Cn1c(SCC(=O)c2cccs2)nc2ccccc2c1=O` was tested. Which growth did it give?
A: Its growth is 102%.

Q: Which growth does the source give for `CCCC(=O)NC(c1ccc(N(CC)CC)cc1)c1cc(C)c2cccnc2c1O` (centres undefined) here?
A: Its growth is 16%.

Q: `COC(=O)C1CCCN(S(=O)(=O)/N=C2\NC(=O)NC2=C(Cl)Cl)C1` (centres undefined) was tested. Which growth did it give?
A: The growth was 104%.

Q: `O=C(N/N=C/c1ccc([N+](=O)[O-])s1)c1[nH]c2ccc(Br)cc2c1-c1ccccc1` was tested. Which growth did it give?
A: Its growth is 14.8%.

Q: With `C=C1CC[C@H]2[C@@](C)(CCC3OC(c4ccc(OCc5cn(C6CC(OC(C)=O)C(OC(C)=O)C(COC(C)=O)O6)nn5)cc4)OC[C@]32C)[C@@H]1/C=C/C1=CCOC1=O` (some centres undefined) as the compound, how does the growth read?
A: Its growth is 58%.

Q: How did the growth turn out when `COc1ccc([C@@H]2c3[nH]c4ccccc4c3CC3C(=O)N(C4CCN(Cc5c(F)cccc5F)CC4)CC(=O)N32)c(OC)c1` (some centres undefined) was run?
A: Its growth is 68% [5.26 µM].

Q: For `O=C(N/N=C/c1ccc(Br)s1)c1[nH]c2ccc(Br)cc2c1-c1ccccc1`, which growth is on record?
A: The growth was 55.1%.

Q: For `O=C1c2c(c3c4cccnc4[nH]c3c3ccc4ccccc4c23)C(=O)N1CCO`, which growth is on record?
A: The growth was 114%.

Q: For `Nc1c(C(=O)Nc2ccc(C(F)(F)F)cc2)sc2nc(-c3cnccn3)cc(-c3cccs3)c12`, which growth is on record?
A: Its growth is 89%.

Q: For `CSc1ccc2c(c1)N(C(=O)/C(C#N)=C/c1c[nH]c3ccccc13)c1ccccc1S2`, which growth is on record?
A: The growth was 55.7%.

Q: For `Cc1cc(C(=O)Nc2sc3c(c2C(N)=O)CCC(=O)C3)ccc1OCCN1CCCCC1`, which growth is on record?
A: Its growth is 102%.

Q: Which growth does the source give for `CN(C)c1ccc(/C=c2\sc3nc4ccccc4n3c2=O)cc1` here?
A: Its growth is 101%.

Q: How did the growth turn out when `CN(C)c1ccc(/C=C2\Cc3c(F)ccc(Br)c3C2=O)cc1` was run?
A: Its growth is 92.8%.

Q: `CN1CCN(Cc2ccc(NC(=O)c3cncc(C#Cc4cnc5ccc(N6CCSCC6)nn45)c3)cc2C(F)(F)F)CC1` was tested. Which growth did it give?
A: The growth was -62.6% (active).

Q: Which growth does the source give for `COc1cc(/C=C/C(=O)c2ccc(C)cc2)ccc1Oc1nc(NCCO)nc(N2CCOCC2)n1` here?
A: Its growth is 71.6%.

Q: How did the growth turn out when `O=C(CSc1nnc(-c2ccc3nc(-c4ccc(Cl)cc4)[nH]c3c2)o1)Nc1ccc(C(=O)/C=C/c2ccc(Cl)cc2)cc1` was run?
A: The growth was 102%.

Q: With `C#Cc1nc(C2=C(C)C(=N\O)/C(=N/O)C2)cs1` as the compound, how does the growth read?
A: Its growth is 94.4%.

Q: How did the growth turn out when `CCOc1ccc2nc(NC(=O)c3ccc(C(F)(F)F)cc3)sc2c1` was run?
A: The growth was 112%.

Q: With `CC(O)C(NC(=O)C1CCCN1C(=O)CNC(=O)C1CC(=O)NCC(=O)NC(Cc2c[nH]c3ccccc23)C(=O)NC(Cc2ccc(O)cc2)C(=O)NCC(=O)NC(CO)C(=O)NC(CCC(N)=O)C(=O)NC(Cc2c[nH]c3ccccc23)C(=O)N1)C(=O)NCC(=O)NC(CCC(N)=O)C(=O)NC(CCCNC(=N)N)C(=O)NC(CC(=O)O)C(=O)O` (centres undefined) as the compound, how does the growth read?
A: The growth was 95.5%.

Q: With `CC1=C(C)C(=O)C(Nc2ccccc2)=C(Cl)C1=O` as the compound, how does the growth read?
A: The growth was 108%.

Q: With `CO/N=C1\CCc2c(sc(NC(=O)c3cccc(C(F)(F)F)c3)c2C(N)=O)C1` as the compound, how does the growth read?
A: The growth was 29.4%.

Q: With `COc1ccc(CNS(=O)(=O)/N=C2\NC(=O)NC2=C(Cl)Cl)cc1` as the compound, how does the growth read?
A: The growth was 76%.

Q: `NS(=O)(=O)c1cccc(Nc2nc(SCC(=O)c3ccc([N+](=O)[O-])cc3)nc3ccccc23)c1` was tested. Which growth did it give?
A: The growth was 58.6%.

Q: For `Cn1ccnc1C(=O)/C=C/c1ccc(NC(=O)Nc2ccccc2)cc1`, which growth is on record?
A: Its growth is 69.6%.

Q: For `CCOC(=O)c1sc(N)c(C(=O)OCC)c1C`, which growth is on record?
A: The growth was 74%.

Q: Which growth does the source give for `CN(C)S(=O)(=O)c1oc(-c2ccccc2)nc1C#N` here?
A: The growth was -23.6% (active).

Q: `O=C1Nc2cc(Cl)ccc2/C1=C\c1ccc(OCc2ccc(Br)cc2F)cc1` was tested. Which growth did it give?
A: The growth was -66.9% (active).

Q: For `COc1cc(/C=C/C(=O)c2cc(OC)c(OC)c(OC)c2)ccc1OCc1ccccc1`, which growth is on record?
A: The growth was 63.1%.

Q: `NC(=O)c1cc(-c2ccc3ncnc(N4CCc5cc(F)c(Cl)cc54)c3c2)cnc1N` was tested. Which growth did it give?
A: Its growth is 25.1%.

Q: For `COc1ccc(NC2=C(Cl)C(=O)C(C)=C(C)C2=O)cc1OC`, which growth is on record?
A: The growth was 99.7%.

Q: `Cn1ccnc1C(=O)/C=C/c1ccc(NC(=O)Nc2ccc(F)cc2)cc1` was tested. Which growth did it give?
A: Its growth is 69%.

Q: `O=C(CCN1C(=O)/C(=C/c2ccccc2)SC1=S)N1CCOCC1` was tested. Which growth did it give?
A: Its growth is 72.9%.

Q: `Cc1ccc(CNS(=O)(=O)/N=C2\NC(=O)NC2=C(Cl)Cl)cc1` was tested. Which growth did it give?
A: The growth was 94.7%.

Q: `N#Cc1c(-c2ccc(Cl)cc2)nc(SCc2ccc(F)cc2)nc1N1CCNCC1` was tested. Which growth did it give?
A: The growth was 88.3%.

Q: `Clc1ccc(-c2cn3cc(Cc4ccc(Cl)c(Cl)c4)sc3n2)cc1` was tested. Which growth did it give?
A: Its growth is 86.3%.

Q: `COc1ccc(/C=N/NC(=O)c2[nH]c3ccc(Br)cc3c2-c2ccccc2)o1` was tested. Which growth did it give?
A: The growth was 51.5%.

Q: Which growth does the source give for `O=C(Nc1nc2ccc(O)cc2s1)c1cccc(C(F)(F)F)c1` here?
A: Its growth is 81.6%.
